In the library only some 21% were active in any assay of this set; here they are far more common.
Shiga inhibitor: inhibitors of Shiga toxin in Vero cells | Vero cells, Shiga toxin protein synthesis inhibition reporter | 290,000 tested, 9.2% active | inhibition, % at 38.7 µM; in the data active = inhibition mostly above about 28%, no sharp cut-off; inactive = mostly below about 43%; note: 0% is about no effect
Pf growth 48h: P. falciparum growth inhibition at 48 hours (one generation) | 310,000 tested, 5.9% active | AID 504832 | Potency, µM (highest dose often 28.7 µM), without a hit: top-dose activity change, negative = inhibition, most hits filed as inhibitors | P. falciparum luciferase growth in erythrocytes, 48 h; note: potency is the fitted concentration of half-maximal effect; % is set by controls: 0 for no effect and ±100 for the full control effect
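First compound was added to culture medium, then infected red cells at 0.1% parasitemia and 2% hematocrit (final). After incubation at 37 C under 5% CO2, luciferase detection reagent was dispensed and light output recorded.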
NS1 function inh: influenza NS1 inhibition; Potency, µM (titrated, usually from 46.1 µM), for the others: top-dose activity, positive = more growth; 270,000 tested, 0.4% active; calls by dose curve; note: potency is the fitted concentration of half-maximal effect; actives are rising curves; nearly all actives have a fitted effect of over 50% in size
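OD600 was taken as the measure of yeast growth restored by compound in an NS1-expressing S. cerevisiae strain. Cells had been washed out of glucose medium and diluted 1:100 into galactose -URA medium, pH 6.0.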
Pf growth 96h: P. falciparum growth inhibition at 96 hours | P. falciparum luciferase reporter growth, 96 h | AID 504834 | 320,000 tested, 6.9% active | Potency, µM (highest dose often 28.7 µM), for the others: at the highest dose activity change, negative = inhibition, most hits filed as inhibitors; note: potency is the fitted concentration of half-maximal effect; % is set by controls: 0 for no effect and ±100 for the full control effect
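Parasite growth measured via integrated firefly luciferase reporter in P. falciparum. Infected erythrocytes at 2% hematocrit, 0.05% parasitemia final were treated 96 hours at 37 C under 5% CO2, and luminescence was read.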
SARS PLpro yeast: SARS-CoV PLP inhibition in yeast | 330,000 tested, 0.19% active | S. cerevisiae expressing SARS-CoV PLpro, growth rescue | Potency, µM (highest dose often 32.9 µM), inactives show at the top dose activity, positive = growth rescue, usual class: activators; calls by dose curve; note: potency is the fitted concentration of half-maximal effect; 0% is about no effect; nearly all actives have a fitted effect of over 55% in size
Cycloheximide cs: counter-screen hit for Shiga toxin inhibitors, cycloheximide. 300,000 tested, 12% active. max response, %. cell reporter, cycloheximide protein synthesis inhibition counterscreen; in the data active = max response mostly above about 13%, no sharp cut-off; inactive = mostly below about 14%; note: read at 38.3 µM for the half of the compounds with a filed dose; 0% is about no effect
* = called active by the depositor. Unless noted, calls come from the whole dose curve; as a rule, active = well fitted inhibition curve with a large enough effect; inconclusive = small, poorly fitted or top-dose-only effect, or another doubt; inactive = no such curve, though single readings can be large or run the other way.

How did COc1ccc(N2CCN(C(=O)COc3ncnc4ccccc34)CC2)cc1 do in these assays?
Shiga inhibitor: -8; Pf growth 48h: 19%; Pf growth 96h: 11%; SARS PLpro yeast: -1%; Cycloheximide cs: 4

How did Cc1ccc(-n2cc(CN3CCN(C(=O)c4ncn[nH]4)CC3)c(-c3ccc(F)cc3)n2)cc1 do in these assays?
Shiga inhibitor: 40; Pf growth 48h: 12µM*; NS1 function inh: 1%; Pf growth 96h: 15µM*; SARS PLpro yeast: 0%; Cycloheximide cs: 17*

Results for COc1ccc(OC)c(NC(=O)N2CCCc3ccccc32)c1 ?
Shiga inhibitor: 30; Pf growth 48h: 24%; NS1 function inh: -2%; Pf growth 96h: -24%; SARS PLpro yeast: -3%; Cycloheximide cs: 25*

How did O=C(NNC1CC(=O)N(c2ccc(Br)cc2)C1=O)c1cccnc1 (configuration not stated) do in these assays?
Shiga inhibitor: 0; Pf growth 48h: 15%; Pf growth 96h: 6%; SARS PLpro yeast: -2%; Cycloheximide cs: -11

Results for CC(C)[C@H](NC(=O)[C@H](CCCCN)NC(=O)[C@@H](NC(=O)[C@@H]1CCCN1C(=O)[C@H](CCCN=C(N)N)NC(=O)[C@H](CCCN=C(N)N)NC(=O)[C@H](CCCCN)NC(=O)[C@H](CCCCN)NC(=O)CNC(=O)[C@@H](NC(=O)[C@@H]1CCCN1C(=O)[C@@H](N)CCCCN)C(C)C)C(C)C)C(=O)N[C@@H](Cc1ccc(O)cc1)C(=O)N1CCC[C@H]1C(=O)O ?
Shiga inhibitor: -8; Cycloheximide cs: 14

What do the screens show for `O=C(N/N=C/C=C\c1ccccc1)c1cnccn1`?
Shiga inhibitor: 38; Pf growth 48h: 8%; Pf growth 96h: 86%; SARS PLpro yeast: 0%; Cycloheximide cs: 10

Results for COCCNC(=O)c1csc(Nc2cccc3ccccc23)n1 ?
Shiga inhibitor: 6; Pf growth 48h: inconclusive; NS1 function inh: -23%; Pf growth 96h: inconclusive; SARS PLpro yeast: inconclusive; Cycloheximide cs: 6

How did O=C(Nc1ccc2c(c1)OCCO2)c1cc(-n2cnnc2)ccc1Cl do in these assays?
Shiga inhibitor: -11; Pf growth 48h: 7%; NS1 function inh: 0%; Pf growth 96h: 36%; SARS PLpro yeast: 0%; Cycloheximide cs: -2

What do the screens show for `CNC(=O)c1csc(-c2ccc(C)cc2)n1`?
Shiga inhibitor: 45*; Pf growth 48h: 77%; NS1 function inh: -9%; Pf growth 96h: 94%; SARS PLpro yeast: -10%; Cycloheximide cs: 24*

Results for CCOC(=O)c1c(C)[nH]c(C2=NNC(=Nc3cccc(Cl)c3)SC2)c1C ?
Shiga inhibitor: 4; Pf growth 48h: 2.1µM*; NS1 function inh: -3%; Pf growth 96h: 2.1µM*; SARS PLpro yeast: -40%; Cycloheximide cs: -3

How did Cc1ccc(C(=O)Nc2ccc(S(=O)(=O)N3CCc4ccccc4C3)cc2)o1 do in these assays?
Shiga inhibitor: -6; Pf growth 48h: 13µM*; NS1 function inh: -18%; SARS PLpro yeast: 1%; Cycloheximide cs: -3

Results for O=C(COc1nsnc1N1CCOCC1)Nc1ccc([N+](=O)[O-])cc1 ?
Shiga inhibitor: -18; Pf growth 48h: 5.2µM*; NS1 function inh: -1%; Pf growth 96h: -22%; SARS PLpro yeast: 1%; Cycloheximide cs: -2

Results for CCOC(=O)[C@H]1[C@H]2COc3ccc(Cl)cc3[C@@H]2N2C(=O)CN(Cc3ccccc3)C(=O)[C@@]12C ?
Pf growth 48h: inconclusive; Pf growth 96h: 5.9µM*; SARS PLpro yeast: 8.9µM*

What do the screens show for `COc1cccc(C2=NOC(C(=O)N3CCN(C(=O)c4ccco4)CC3)C2)c1` (configuration not stated)?
Shiga inhibitor: 23; Pf growth 48h: 11%; NS1 function inh: 5%; Pf growth 96h: 4%; SARS PLpro yeast: 5%; Cycloheximide cs: -2

What do the screens show for `CC(=O)NC1=NC(=O)/C(=C/c2cc(C)n(-c3ccc(NC(C)=O)cc3)c2C)S1`?
Shiga inhibitor: 43; Pf growth 48h: 42%; Pf growth 96h: 51%; SARS PLpro yeast: -2%; Cycloheximide cs: 33*

Results for O=C(c1ccc(S(=O)(=O)c2ccc(F)cc2)c([N+](=O)[O-])c1)N1CCCCCC1 ?
Shiga inhibitor: -6; Pf growth 48h: 3.3µM*; NS1 function inh: 3%; Pf growth 96h: -17%; SARS PLpro yeast: inconclusive; Cycloheximide cs: -4

How did CCOC(=O)N1CCC(N2Cc3cccc(C(=O)N4CCN(c5cccc(Cl)c5)CC4)c3C2=O)CC1 do in these assays?
Shiga inhibitor: -11; Pf growth 48h: -13%; Pf growth 96h: inconclusive; SARS PLpro yeast: 3%; Cycloheximide cs: -6

Results for CSc1ccc(CCNC(=O)CCc2nnc3ccc(N4CCC5(CC4)OCCO5)nn23)cc1 ?
Shiga inhibitor: -7; Pf growth 48h: inconclusive; NS1 function inh: inconclusive; Pf growth 96h: 43%; SARS PLpro yeast: -7%; Cycloheximide cs: 10

How did CCN1C[C@]2(COC)CC[C@H](OC)[C@@]34C1[C@]1(OCO[C@@]15C[C@H](OC)[C@H]1C[C@@H]3[C@@H]5[C@H]1OC)[C@@H](O)[C@H]24 do in these assays?
Pf growth 48h: 8%; Pf growth 96h: 26%

How did N#CCCN(C(=O)CSc1ncccn1)c1ccc2c(c1)OCCO2 do in these assays?
Pf growth 48h: -27%; Pf growth 96h: inconclusive; SARS PLpro yeast: 10%

How did CC(=O)N/C(=N/c1nc(C)cc(C)n1)Nc1ccc(C)cc1Cl do in these assays?
Shiga inhibitor: -5; Pf growth 48h: 8%; NS1 function inh: -1%; Pf growth 96h: 10%; SARS PLpro yeast: 4%; Cycloheximide cs: 3

Results for O=C(O)c1ccc(-c2ccc(-c3ccccc3)cc2)s1 ?
Shiga inhibitor: 37; Pf growth 48h: 101%; NS1 function inh: -17%; Pf growth 96h: 145%; SARS PLpro yeast: -1%; Cycloheximide cs: 23*

What do the screens show for `Clc1ccc(SCCCCN2CCOCC2)cc1`?
Shiga inhibitor: 35; Pf growth 48h: 2%; NS1 function inh: -13%; Pf growth 96h: -8%; SARS PLpro yeast: -33%; Cycloheximide cs: 11

What do the screens show for `CCCNc1ncnc2c1cnn2-c1ccc(OC)cc1`?
Shiga inhibitor: -11; Pf growth 48h: 31%; NS1 function inh: -1%; Pf growth 96h: -1%; SARS PLpro yeast: 4%; Cycloheximide cs: -2

What do the screens show for `CC(C)N(CCCNC(=O)C1CCN(S(=O)(=O)N2CCOCC2)CC1)Cc1ccccc1`?
Shiga inhibitor: -13; Pf growth 48h: 34%; NS1 function inh: 0%; Pf growth 96h: inconclusive; SARS PLpro yeast: 4%; Cycloheximide cs: 1

How did Cn1c(SCc2ccccc2)nnc1-c1cnccn1 do in these assays?
Shiga inhibitor: 97*; Pf growth 48h: 13%; NS1 function inh: -16%; Pf growth 96h: 2%; SARS PLpro yeast: 6%; Cycloheximide cs: 37*

What do the screens show for `Cn1c(SCC(=O)N/N=C/C=C/c2ccco2)nc2ccccc21`?
Shiga inhibitor: -10; Pf growth 48h: -3%; NS1 function inh: 21%; Pf growth 96h: -15%; SARS PLpro yeast: 8%; Cycloheximide cs: -5

Results for O=C(C1=C[C@@H](c2csc3ccccc23)C[C@@H](OCCCCO)O1)N1CCN(Cc2ccc3c(c2)OCO3)CC1 ?
Shiga inhibitor: -7; Pf growth 48h: inconclusive; NS1 function inh: -11%; Pf growth 96h: 12µM*; SARS PLpro yeast: -1%; Cycloheximide cs: 3

Source: PubChem BioAssay
